Screening results deposited in PubChem by The Scripps Research Institute Molecular Screening Center.
HTR5A ag ctr: HTR5A agonists in luminescence cell assay, primary screen, counter-screen for OPRM1-OPRD1 heterodimer agonist project, full-deck HTS; 5-hydroxytryptamine receptor 5A (Homo sapiens), P47898; activation, % at 9.3 µM; cell-based; 340,000 tested, 0.61% active; in the data active = activation mostly above about 9.5%, no sharp cut-off; inactive = mostly below about 7.6%;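 note: 0% = cells with vehicle only and 100% = reference agonist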
OPRM1-OPRD1 inv: inverse agonists of MOR-DOR heterodimerization, primary screen, cell-based, luminescence. Mu-type opioid receptor (Homo sapiens) + Delta-type opioid receptor (Homo sapiens), …. cell-based MOR-DOR heterodimer luminescence, inverse agonism. inhibition, % at 9.3 µM. 340,000 tested, 0.21% active. AID 504357, 2011; in the data active = inhibition above about 22%, passing the limit was not always enough;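 note: 0% = cells with DMSO and 100% = wells without cells with DMSO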
Target sequence (P35372 whole entry, looked up): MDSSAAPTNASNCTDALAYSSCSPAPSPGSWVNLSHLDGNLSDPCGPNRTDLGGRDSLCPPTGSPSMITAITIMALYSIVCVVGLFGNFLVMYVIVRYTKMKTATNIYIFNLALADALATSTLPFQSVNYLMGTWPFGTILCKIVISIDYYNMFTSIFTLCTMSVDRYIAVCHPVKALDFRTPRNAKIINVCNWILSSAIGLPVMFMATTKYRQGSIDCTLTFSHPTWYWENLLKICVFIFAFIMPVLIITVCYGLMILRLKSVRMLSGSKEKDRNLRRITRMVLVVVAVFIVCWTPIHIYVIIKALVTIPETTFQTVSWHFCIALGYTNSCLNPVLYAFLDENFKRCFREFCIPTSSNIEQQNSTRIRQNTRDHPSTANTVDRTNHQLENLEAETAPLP
Target sequence (P41143 whole entry, looked up): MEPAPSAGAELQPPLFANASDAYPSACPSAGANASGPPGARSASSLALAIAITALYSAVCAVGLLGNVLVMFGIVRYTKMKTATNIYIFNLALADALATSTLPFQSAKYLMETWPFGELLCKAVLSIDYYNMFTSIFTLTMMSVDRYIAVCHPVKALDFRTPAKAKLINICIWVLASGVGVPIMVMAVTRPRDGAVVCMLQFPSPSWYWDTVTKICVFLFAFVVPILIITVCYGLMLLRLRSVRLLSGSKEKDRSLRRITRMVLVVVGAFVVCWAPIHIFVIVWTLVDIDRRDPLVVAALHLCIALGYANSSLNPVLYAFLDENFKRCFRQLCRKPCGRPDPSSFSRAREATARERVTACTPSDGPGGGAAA
HTR5A inv ctr: HTR5A inverse agonists in luminescence cell assay, primary screen, counter-screen for OPRM1-OPRD1 heterodimer inverse agonist project, full-deck HTS | 5-hydroxytryptamine receptor 5A (Homo sapiens), P47898 | HTR5A cell line, inverse agonism | inhibition, % at 9.3 µM | 340,000 tested, 0.083% active; in the data active = inhibition mostly above about 23%, no sharp cut-off; inactive = mostly below about 18%;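 note: 0% = cells with DMSO and 100% = no-cell wells with DMSO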
MOR-DOR ag: agonists of OPRM1-OPRD1 heterodimerization, primary screen, cell-based, luminescence; cells; activation, % at 9.3 µM; 340,000 tested, 0.3% active; AID 504326, 2011;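 note: 0% = vehicle-treated cells and 100% = reference agonist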
OPRM1-D1 ag cf: agonists of MOR-DOR heterodimerization, confirmation, cell-based, luminescence; AID 504904, 2011; shares compounds with MOR-DOR ag; cells, luminescence complementation; activation, % at 9.3 µM; 830 tested, 45% active;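 note: 0% = vehicle-treated cells and 100% = reference agonist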
HTR5A ag counter: HTR5A agonists in cells, counter-screen for OPRM1-OPRD1 heterodimer agonist project, cell-based, luminescence; shares compounds with MOR-DOR ag; HTR5A agonist counterscreen; activation, % at 9.3 µM; 830 tested, 8% active; AID 504905, 2011; in the data active = activation above about 17%;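 note: 0% = vehicle-treated cells and 100% = reference agonist response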
* = called active by the depositor; i = inactive; x = not tested or not shown. Most compounds without a hit are left out; they make up all but 1.1% or so of the library. Cut-off read from the data, not from the text of the source, unless noted: active = activation above about 18%; inactive = the rest.

SMILES | HTR5A ag ctr | OPRM1-OPRD1 inv | HTR5A inv ctr | MOR-DOR ag | OPRM1-D1 ag cf | HTR5A ag counter
COc1ccc(NS(=O)(=O)c2cccc(C(=O)NN=C(C)c3ccco3)c2)cc1 | -3.0 | -26.3 | 7.5 | 6.6 | x | x
O=C1C2C3C=CC(O3)C2C(=O)N1Nc1ccccc1 (stereo not drawn) | -4.0 | 17.2 | 14.4 | -3.3 | x | x
O=c1[nH]c(C(F)(F)C(F)(F)C(F)(F)F)no1 | 0.2 | 9.3 | -0.6 | -1.8 | x | x
COc1ccc(OC)c(C=Nc2ccccc2-c2nc3ccccc3[nH]2)c1 | 4.8 | -1.0 | 25.4 | 0.2 | x | x
CCC(=O)c1ccc(N2CCN(S(=O)(=O)c3ccccc3)CC2)c(F)c1 | -1.5 | -103.7 | 4.5 | 20.7* | 2.8 | 7.6
C#CCn1cc(/C=N/Nc2nc3ccccc3[nH]2)c2ccccc21 | -2.6 | -226.2 | 7.8 | 33.4* | 0.7 | 3.7
O=S(=O)(NCCSc1nnc(-c2ccco2)n1-c1ccccc1)c1ccccc1 | 2.3 | -77.7 | -13.6 | 18.7* | 1.4 | 15.4
CCc1ccc(NC(=O)Nc2ccc3c(c2)N(C)C(=O)CS3)cc1 | 3.6 | -487.7 | -10.9 | 96.3* | 55.0* | 4.7
COc1ccccc1C(C)NCC(=O)Nc1c(F)cccc1F (stereo not drawn) | -1.8 | 2.6 | 5.1 | -0.5 | x | x
CCNS(=O)(=O)c1ccc(NC(=O)Nc2ccc3c(c2)OCO3)cc1 | 5.5 | -362.3 | 17.6 | 110.6* | 72.7* | -0.2
O=C(COc1ccccc1Cl)NCCNC(=O)c1cccnc1 | -0.9 | 18.7 | -9.5 | -3.0 | x | x
COc1ccc(-c2nc(CN3CCC(C(=O)NC4CCCc5ccccc54)CC3)c(C)o2)cc1OC (stereo not drawn) | 2.1 | i | 4.9 | 198.6* | 38.3* | 5.2
CCOC(=O)C1(Cc2cccc(OC)c2)CCN(Cc2cccn2-c2nccs2)CC1 | -1.6 | -23.9 | -14.2 | 4.9 | x | x
CN(C)C(CNC(=O)c1cccc(C(F)(F)F)c1)c1ccco1 (stereo not drawn) | -1.4 | -116.7 | 18.3 | 18.4* | 45.0* | 0.1
CCN(CC)CCn1c2ccccc2c(=O)c2c(O)ccc(O)c21 | 0.6 | -100.2 | -2.1 | 19.5* | 9.4 | 0.5
OCC1(CCc2ccccc2)CCN(Cc2cccn2-c2cccnc2)CC1 | -12.1 | i | 3.0 | 143.5* | 384.5* | 1.9
COc1ccc(NC(=O)[C@H](C)NC(=O)[C@@H]2Cc3ccccc3CN2C(=O)OC(C)(C)C)cc1 | 0.4 | 10.7 | -1.8 | -2.0 | x | x
CC1(NC(=O)Cc2c(F)cccc2Cl)CCS(=O)(=O)C1 (stereo not drawn) | 4.4 | -3.3 | -10.9 | 0.8 | x | x
COc1ccc(-c2nn(-c3ccccc3)cc2CNCc2cccnc2)c(F)c1 | -2.6 | -96.9 | 6.7 | 21.1* | -1.7 | -0.9
CCSc1nnc(NC(=O)c2cccc3ccccc23)s1 | 5.8 | -29.3 | -16.2 | 5.7 | x | x
OC(CNCCc1ccccc1)COc1ccc(OCC(O)CNCCc2ccccc2)cc1 (stereo not drawn) | -3.1 | 7.2 | 1.6 | -1.4 | x | x
O=C(CN1CCN(c2ccccc2O)CC1)Nc1cc([N+](=O)[O-])ccc1Cl | 2.0 | -14.0 | 7.7 | 2.8 | x | x
CCOC(=O)C1(CCCc2ccccc2)CCN(Cc2cnc(C)s2)CC1 | -1.1 | i | 3.1 | 105.5* | 1.1 | 3.5
Cc1cccc(CNC(=O)C2CCC(=O)N(Cc3ccccc3F)C2)n1 (stereo not drawn) | -1.5 | 18.1 | 10.7 | -3.5 | x | x
O=C(Nc1cccnc1)c1sc(Nc2ccccc2F)nc1-c1ccccc1 | -0.9 | -111.2 | -32.3 | 20.7* | 4.9 | 5.3
SMILES | HTR5A ag ctr | OPRM1-OPRD1 inv | HTR5A inv ctr | MOR-DOR ag | OPRM1-D1 ag cf | HTR5A ag counter
CC(C)C1CC(CCNCc2ccc(N(C)C)cc2)(c2ccccc2)CCO1 (stereo not drawn) | 6.7 | -113.2 | -19.6 | 21.1* | 25.0* | -1.4
COc1ccc(C2=NN(S(=O)(=O)c3ccccc3)C(c3ccccc3)C2)cc1 (stereo not drawn) | 1.6 | 10.8 | -3.5 | -2.1 | x | x
O=C(NCc1ccco1)c1cc2n(n1)C(C(F)(F)F)CC(c1ccc(Br)cc1)N2 (stereo not drawn) | 2.5 | -94.4 | -21.0 | 19.2* | -0.3 | 2.9
N/C(=N\OC(=O)/C=C/c1ccccc1Cl)c1ccccn1 | 0.3 | -2.8 | 3.5 | 0.6 | x | x
COc1ccc(CNCc2cn(-c3cccc(F)c3)nc2-c2ccc(C)o2)cc1 | -0.4 | i | 1.1 | 120.0* | -0.1 | 0.1
CCOc1ccc(C(C)=O)cc1COc1ccc(C)nc1[N+](=O)[O-] | 0.4 | 5.1 | -1.1 | -0.7 | x | x
Nc1nonc1C(=O)NCCNCc1c(OCc2ccccc2F)ccc2ccccc12 | 1.9 | -118.4 | -6.0 | 22.3* | 121.5* | 5.9
Cc1ccc2nc(-c3ccccc3)cc(C(=O)NCC(c3ccco3)N(C)C)c2c1 (stereo not drawn) | -5.4 | -228.4 | 13.0 | 35.9* | 1.0 | -3.0
O=C(NC1CCN(Cc2ccc(Cl)cc2Cl)CC1)c1ccccc1 | 6.0 | -85.6 | -23.1 | 18.2* | 25.8* | 3.7
Cc1cc(S(=O)(=O)N2CCCc3ccccc32)ccc1-n1cnnn1 | 0.7 | -14.9 | -5.8 | 1.8 | x | x
O=C(CN(C(=O)CNC(=O)c1cccs1)c1cccc(F)c1)NC1CCCC1 | 4.0 | 10.8 | -11.3 | -2.0 | x | x
O=C(Nc1cccc(-c2nc3ccccc3[nH]2)c1)c1cccc(NC(=O)c2ccco2)c1 | 7.2 | -458.6 | 12.6 | 88.2* | -2.0 | -0.9
O=C(CN1CCN(Cc2ccc3c(c2)OCO3)CC1)Nc1ccc2[nH]c(=O)[nH]c2c1 | 0.3 | 0.6 | -1.3 | -0.1 | x | x
CCOc1ccc(S(=O)(=O)Nc2cccc(C(=O)NCC(c3ccccc3)N(C)C)c2)cc1 (stereo not drawn) | -4.5 | -312.7 | 2.3 | 57.9* | 51.8* | -2.8
CCOC(=O)C1(CC2CCCCO2)CCN(Cc2cc3ccccc3[nH]2)CC1 (stereo not drawn) | 3.6 | i | -9.2 | 307.1* | 2.3 | -0.9
CCOC(=O)C1(Cc2cccc(F)c2)CCN(Cc2cnn(CC)c2)CC1 | 0.9 | -331.9 | -15.8 | 67.8* | -3.1 | -8.9
Cc1ccc(C2(O)CN(c3ccccc3)C3=[N+]2CCS3)cc1 (stereo not drawn) | 1.8 | -390.7 | -4.8 | 76.9* | 194.2* | 1.4
